Source: PubChem BioAssay
Pol iota inh: blocks human DNA polymerase iota activity; 1% of 390,000 active; Pol iota fluorescent replication assay, 10 min; AID 588590; Potency, µM (doses to about 115 µM), actives largely listed as inhibitors
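Fluorescent replication assay read twice, at 0 min and 10 min after adding 50 nM (final) substrate. Enzyme (10 nM) and compounds were first incubated 15 min at room temperature; enzyme-free buffer wells were negative controls.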
PI4K2A block: inhibitors of human PI4K2A; purified PI4K2A, ADP-Glo luminescence, 1 h; active compounds read low; activity change, negative = inhibition, % at 76.9 µM; AID 1346378; Q9BTU6; 0.13% of 420,000 active; in the data active means activity change below about -50%; inconclusive means mostly about -30% to -49%
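Compounds are screened against recombinant PI4K2A using PI as substrate and ATP, the latter dispensed at 300 microM. Reactions run one hour at ambient temperature before ADP-Glo detection; full inhibition defined by wells lacking enzyme.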
PI5P4Ka inh: inhibitors of human PI5P4K alpha | P48426 | PI5P4Kalpha enzyme, ADP-Glo luminescence, 60 min; active compounds read low | max response, % | 1.2% of 330,000 active; active means max response of -50% or lower; inconclusive means between -30% and -50%; inactive means -30% or higher; further: value at the top dose of about 77 µM
Target sequence (P48426 whole entry, looked up): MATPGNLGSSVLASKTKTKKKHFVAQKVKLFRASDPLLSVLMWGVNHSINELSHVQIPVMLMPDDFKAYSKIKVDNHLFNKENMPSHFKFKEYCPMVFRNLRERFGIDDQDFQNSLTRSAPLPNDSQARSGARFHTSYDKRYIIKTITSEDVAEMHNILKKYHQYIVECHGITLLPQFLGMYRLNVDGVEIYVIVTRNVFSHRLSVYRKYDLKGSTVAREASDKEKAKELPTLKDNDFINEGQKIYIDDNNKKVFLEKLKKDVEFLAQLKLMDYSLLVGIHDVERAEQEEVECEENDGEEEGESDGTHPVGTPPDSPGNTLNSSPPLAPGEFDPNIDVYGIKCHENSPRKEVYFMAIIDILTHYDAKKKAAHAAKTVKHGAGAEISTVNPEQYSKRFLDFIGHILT
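PI5P4Kalpha ADP-Glo assay; 5 microM ATP final; 60 min RT reaction; HEPES pH 7.4/EGTA/CHAPS, 5% DMSO; controls lacking substrate or enzyme; luminescent end-point.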
Pol eta inh-1: inhibitors of human DNA polymerase eta; Q9Y253; recombinant Pol eta, fluorescent DNA replication assay; Potency, µM (highest dose often 114 µM), most hits filed as inhibitors; 1.2% of 390,000 active; AID 588591
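Fluorescent replication assay: 50 nM final substrate added after a 15 min room-temperature compound preincubation with 10 nM enzyme. Signal taken at 0 min and again at 10 min.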
Pol kappa inh-1: inhibitors of human DNA polymerase kappa; AID 588579; Potency, µM (top dose mostly 107 µM), hits mostly inhibitors; 0.53% of 400,000 active; purified Pol kappa, fluorescent DNA synthesis assay, 10 min
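50 nM final substrate added after 15 min RT preincubation of 10 nM Pol kappa with compound; fluorescence read at 0 and 10 min.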
Pol beta inh: blocks human DNA polymerase beta activity. Pol beta primer extension/strand displacement, fluorescence kinetic. AID 485314. 1.3% of 340,000 active. Potency, µM (highest dose often 114 µM), usual class: inhibitors. P06746
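Kinetic readout of DNA synthesis with strand displacement by Pol beta. Compound and 10 nM enzyme sit 15 min at room temperature; 50 nM substrate starts the reaction, read immediately and at 10 min.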
GALK inh confirm: confirmation of human galactokinase (GALK) inhibitors. shares compounds with Pol eta inh-1. purified GALK, Kinase-Glo ATP depletion luminescence. Potency, µM (doses to about 115 µM), actives largely listed as inhibitors. 70% of 150 active. AID 2015
GALK redox cs: generates H2O2 by redox cycling, flagging GALK artifacts; shares compounds with Pol eta inh-1; Phenol red-HRP H2O2 redox cycling, absorbance 600 nm; Potency, µM (titrated, usually from 115 µM), most hits filed as inhibitors; 40% of 150 active
HEK293 tox: reduces HEK-293 cell viability in GALK counter-screen; AID 2547; Potency, µM (highest dose often 46.1 µM), usual class: inhibitors; shares compounds with Pol eta inh-1; 10% of 170 active; HEK-293 viability, ATP luminescence (CellTiter-Glo), 24/48 h
Pol kappa inh-2: Pol kappa (human) inhibition, cherry-pick confirmation; shares compounds with Pol eta inh-1; purified Pol-kappa, fluorescent strand-displacement substrate; Potency, µM, actives largely listed as inhibitors; 76% of 920 active; AID 720501
Pol eta inh-2: confirmation of human DNA polymerase eta inhibitors; Potency, µM, actives largely listed as inhibitors; Pol eta primer extension, TAMRA/BHQ fluorescence, 10 min; shares compounds with Pol eta inh-1; 64% of 2,600 active
A number is an active result; i = inactive; ? = inconclusive; nt = no result given. Only some compounds are listed: those with a hit (about 2.8% of all), similar ones and a draw of the others. Unless noted, the call rests on the fitted dose curve; in most records, active means well fitted curve in the direction sought with a large enough effect; inconclusive means small, poorly fitted or top-dose-only effect, or another doubt; inactive means no such curve, though single readings can be large; an effect the other way counts as inactive or inconclusive.

SMILES	Pol iota inh	PI4K2A block	PI5P4Ka inh	Pol eta inh-1	Pol kappa inh-1	Pol beta inh	Pol eta inh-2	others
CCOC(=O)CSc1nc2sc(C)c(C)c2c(=O)[nH]1	i	i	i	i	i	i	nt
Cc1ccc(/C=C2\C(=O)ON=C2c2ccccc2)o1	i	i	i	i	i	i	nt
CCc1ccc(C=C2SC(=S)N(CCCC(=O)Nc3ccc(C(=O)O)cc3)C2=O)cc1	nt	i	i	nt	nt	nt	nt
O=C1c2cccc3c([N+](=O)[O-])ccc(c23)C(=O)N1c1ccccn1	?	i	i	?	i	?	nt
CCc1nc2c(OCc3cccc(Cl)c3)cccn2c1N(C)C(=O)CC(C)C	nt	i	i	nt	nt	nt	nt
COc1cccc(-n2c(C)cc(/C=C3/C(=N)N4C(=NC3=O)SN=C4S(C)(=O)=O)c2C)c1	?	i	-63.3	17.8µM	i	i	?
COc1ccc(-c2nc3nc(C)cc(Nc4cccc(C(F)(F)F)c4)n3n2)cc1	i	i	nt	?	i	?	nt	Pol kappa inh-2=18.9
O=C(COc1ccc([N+](=O)[O-])cc1)Nc1nnc(-c2cccnc2)s1	18µM	i	-66	40µM	?	16µM	?	Pol kappa inh-2=47
COc1cccc(/C=N/N2C(=O)CSC2=S)c1O	?	i	-55	i	?	?	?
O=C1NC(=O)/C(=C/c2ccco2)N1	i	i	nt	i	i	nt	nt
O=c1c2ccccc2nc2sc(Nc3ccc4c(c3)CCC4)nn12	nt	nt	nt	nt	nt	nt	nt	Pol kappa inh-2=38
CCCCn1c(N)c(N(CC(C)C)C(=O)c2cc3c(s2)CCC3)c(=O)[nH]c1=O	?	i	i	i	i	nt	nt
COc1cc(-n2c(C)nc3cc(C(=O)O)ccc32)cc(OC)c1OC	i	i	i	i	i	i	nt
O=C1c2cccc3cccc(c23)C(=O)N1c1ccc2ncccc2c1	?	i	i	?	?	31.6µM	nt	Pol kappa inh-2=?
CCOCCCNC(=O)C1CCCN(Cc2nc(-c3ccc(CC)cc3)oc2C)C1 (stereo not drawn)	i	i	nt	i	i	i	nt
Nc1nc(NCc2ccccc2)nc(Nc2cccc(F)c2)c1[N+](=O)[O-]	i	i	nt	i	i	i	nt
Cc1ccc(S(=O)(=O)Oc2ccc(/C=C3/C(=N)N4C(=NC3=O)SN=C4S(C)(=O)=O)cc2)cc1	?	i	-58.8	28.2µM	i	i	67.5	GALK inh confirm=29.8µM;GALK redox cs=i;HEK293 tox=i
COc1ccc(N2CCN(c3ncnc4c3cnn4-c3ccc(F)cc3)CC2)cc1	i	i	nt	i	i	i	nt
Oc1ccccc1/C=N/n1c(-c2ccccc2)n[nH]c1=S	i	i	i	i	i	i	nt
Cc1ccc(OCC(=O)Nc2nnc(S(=O)(=O)N3CCC(C)CC3)s2)cc1	?	i	?	?	?	?	85
